The list is not random: actives were taken first. Their share in the collection is about 4.3%.
Peg3 prom inh: inhibitors of Peg3 promoter; AID 588405; HeLa PEG-Prom luciferase reporter, luminescence, overnight; inhibition, % at 20 µM; 360,000 tested, 1.7% active;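 active = inhibition of at least 50% at 20 µM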
CF NFkB block: blocks PAF-induced NF-kB reporter in cystic fibrosis cells; KKLEB NF-kB-GFP reporter, GFP fluorescence overnight; inhibition, % at 5 µM; 360,000 tested, 0.86% active; AID 588850;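 active = at least 50% inhibition at 5 µM, scaled per plate between neutral and stimulator controls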;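 also: PAF is a Pseudomonas aeruginosa culture filtrate used as stimulus; plate controls were PAF-stimulated DMSO wells for no effect and unstimulated DMSO wells for full effect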
HIF-2a block: inhibitors of HIF-2a; 786-0 RCC cells HIF-2a reporter, luciferase luminescence, overnight; inhibition, % at 18.8 µM; 360,000 tested, 0.72% active; AID 624352;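 active = inhibition of the luminescence signal of 40% or more relative to plate controls, in a single-dose primary screen at 18.75 µM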
KKLEB cytotox: counter-screen for CF NF-kB inhibitors: cytotoxicity; KKLEB CF airway cells viability, ATPlite luminescence, overnight; stronger effect = lower value; cells stimulated with P. aeruginosa culture filtrate; activity change (cytotoxicity), % at 5 µM; 360,000 tested, 0.36% active;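 active = corrected activity change at or below -50% at 5 µM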
TRPM1 prom inh: MITF TRPM1 promoter inhibition in SK-MEL-5 cells; 330,000 tested, 0.83% active; SK-MEL-5 TRPM1 promoter luciferase, 24 h; inhibition, % at 12.5 µM; AID 488899;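 active = mean inhibition across replicates of 60% or more, whatever share of single replicates reaches that level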
CHOP inhibitor: blocks CHOP induction under ER stress. CHO-K1 CHOP-promoter luciferase, tunicamycin-induced, 15-18 h. 220,000 tested, 3.8% active. AID 2732. inhibition, % at 10 µM;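 active = compounds that reduced the stress-induced luciferase reporter signal by more than about 70% of percent inhibition, limit read from the data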;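 also: 0% = tunicamycin plus vehicle and 100% = wells without tunicamycin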
An asterisk follows results filed as active; nt = no result given; ! = not active in a repeat.

SMILES	Peg3 prom inh	CF NFkB block	HIF-2a block	KKLEB cytotox	TRPM1 prom inh	CHOP inhibitor
COc1ccc(COCC(O)CN2CCC(CN3C(=O)c4cccc5cccc(c45)C3=O)CC2)cc1OC (configuration not stated)	20.0	4.9	7.3	-11.7	23.7	32.8
O=C(/C=C/c1ccc(Cl)c([N+](=O)[O-])c1)Nc1ccc(N2CCCC2)c(Cl)c1	10.5	25.5	3.7	-23.7	2.9	96.0*
Cc1ccc(-c2onc3ccc(C4(C)OCCO4)cc23)cc1	-87.7	4.0	-106.1	6.9	4.8	85.7*
CC1(C)CC(=O)C(=Cc2cn(CCC#N)nc2-c2ccc(Cl)cc2)C(=O)C1	7.7	-10.3	26.8	8.4	-7.8	-6.5
O=C(Nc1cccc2cccnc12)c1ccc2sc([C@@H]3O[C@H](CO)[C@H](O)[C@H](O)[C@H]3O)nc2c1	-37.5	-27.8	-46.2	14.4	nt	nt
COc1cc(/C=C2\SC(=O)N(c3ccc(Cl)cc3)C2=O)cc([N+](=O)[O-])c1O	-9.8	6.4	-7.1	14.9	11.4	105.2*
CCc1cccc(CC)c1C(OC(C)=O)c1cccnc1 (configuration not stated)	13.8	5.2	21.4	-9.6	4.9	nt
CCOc1ccc(NC(=O)NCC2CCN(c3ccc(OC)cc3)C2)cc1 (configuration not stated)	18.1	3.4	11.0	-4.7	5.7	76.3*
O=[N+]([O-])c1cccc(/C=N/Nc2nnc(-c3ccccc3)c(-c3ccccc3)n2)c1	12.1	19.7	18.3	7.1	-8.2	19.8
CCOC(=O)c1ccc(NC(=O)CCc2nc(-c3ccc(Cl)cc3)no2)cc1	-4.2	14.4	7.5	-14.3	15.1	72.8*
CCn1c(SCC(=O)Nc2cccc(C)c2)nc2ccccc2c1=O	17.3	8.4	10.3	-6.1	8.8	nt
C[C@@H](NC(=O)Cn1cnc2c(OCc3ccccc3)ncnc21)c1cccc2ccccc12	-14.5	-5.1	-5.9	-18.2	-7.9	nt
O=C(c1ccc(COc2ccccc2Cl)o1)N1CCN(Cc2ccc3c(c2)OCO3)CC1	9.7	2.3	20.8	-3.4	3.9	73.0*!
CCCN(CC(=O)Nc1ccccc1OC)C(=O)c1ccc(=O)[nH]c1	-9.9	-5.9	14.4	-7.1	-9.0	nt
Cc1ccc(/C=C2/C(=O)ON=C2c2ccccc2)o1	50.1*	11.3	68.4*	-1.8	71.5*	-36.1
CCOC(=O)c1sc(Nc2nc3c(OC)cccc3s2)cc1C	77.3*	-12.6	-223.0	-5.2	-44.9	44.1
COc1ccc(-c2cc(-c3ccc(Br)cc3)nc3ncnn23)cc1OC	13.2	-25.8	5.4	1.8	-8.9	78.9*
Cc1ccc(-n2[nH]c(C)c(C=Nc3ccc(Br)cn3)c2=O)cc1	7.6	1.8	1.3	-11.4	13.6	79.6*
COC(=O)Cc1c(C)c2ccc(OC3CCCCC3=O)c(C)c2oc1=O (configuration not stated)	-90.5	4.8	-111.9	-13.1	-19.8	nt
COc1ccc(C(=O)Oc2ccc(F)cc2C(=O)/C=C/c2ccc(OC)c(OC)c2)cc1	18.6	12.5	3.7	-15.3	5.7	27.1
COC(=O)Oc1ccc(/C=N/NC(=O)CSCc2ccc(Cl)cc2)cc1OC	13.8	20.3	18.4	-14.5	7.0	78.3*
Cc1ccc(C)c(-n2ccnc2SCC(=O)Nc2cccc(S(=O)(=O)NC3=NCCC3)c2)c1	3.2	-20.6	13.8	14.7	5.9	nt

High-throughput results: PubChem, several laboratories
